According to ChEMBL document CHEMBL1156829:
Over roughly 5,400 compounds, “IFI” has its median near 2; the highest 2% begin near 22. This excerpt belongs to a sample that is enriched for the highest values.

Assay: NOVARTIS: Inhibition Frequency Index (IFI) - the number of HTS assays where a compound showed > 50% inhibition/induction, expressed as a percentage of the number of assays in which the compound was tested.
Type: functional

SMILES | IFI [%]
OCCCNc1cc(-c2ccccn2)nc(-c2ccccn2)n1 | 15.4
Cn1c(=O)c(Cl)c2c3c(c(Cl)ccc31)C(=O)c1ccccc1-2 | 3.03
OCCCNc1cc(-c2ccnc(Nc3cccc(Cl)c3)n2)ccn1 | 30.8
Nc1c(C(=O)NCc2ccccc2)nnn1Cc1ccc(F)cc1Cl | 0
CC(C)CN1C(=O)c2ccccc2C(C(=O)Nc2ccc(C(C)C)cc2)C1c1cccs1 (stereo not drawn) | 6.06
CCN1/C(=C\c2sc3ccc(O)cc3[n+]2CC)C=Cc2ccccc21 | 23.1
O=C1C(N2CCCCC2)=C(N2CCCCC2)C(=O)c2ccccc21 | 0
Cc1ccc(CNC(=O)C2CNCC2c2ccc(C(F)(F)F)cc2)cc1 (stereo not drawn) | 2.82
COc1cccc(-c2ccc(O)c(CN(C)CC(O)c3ccccc3)c2)n1 (stereo not drawn) | 2.56
S=C(NN=Cc1ccccn1)NC1CC2CC1C1C=CCC21 (stereo not drawn) | 32.5
CCCN(CCC)[P+](CCC)(c1ccc([P+](CCC)(N(CCC)CCC)N(CCC)CCC)cc1)N(CCC)CCC | 3.7
CCCOC(=O)C1=C(C)NC2=C(C(=O)CC(c3ccc(Cl)cc3)C2)C1c1ccc(Br)cc1 (stereo not drawn) | 3.57
Cn1c2ccccc2c2nnc(NN=Cc3ccccn3)nc21 | 15.4
COc1ccc(-c2c[n+](CC(=O)O[C@H]3C[C@H](C)CC[C@@H]3C(C)C)c3n2CCCCC3)cc1 | 21.9
CC(=O)N(C1=C(N2CCCC2)C(=O)c2ccccc2C1=O)c1ccc(F)cc1 | 8.11
CC1CCC(C(C)C)C(OC(=O)Cn2c(-c3ccccc3)[n+](C)c3ccccc32)C1 (stereo not drawn) | 13.1
CCCc1c(C)nc2ccc(Br)cc2c1O | 3.03
Nc1ccc(-c2cc(N)n(-c3ccc(Oc4ccccc4)c(S(=O)(=O)O)c3)n2)cc1 | 1.83
Cc1nc2ccc(Cl)cc2c(O)c1I | 0.752
CC[C@@H](C(=O)[C@@H](C)C(O)[C@H](C)CCc1ccc(C)c(O)c1C(=O)O)C1O[C@](CC)(C2CC[C@](O)(CC)[C@H](C)O2)C[C@@H]1C (stereo partly drawn) | 9.84
CC(=O)N(C)C1=C(N2CCCC2)C(=O)c2ccccc2C1=O | 0
O=C1c2ccccc2-[n+]2ccc3c([nH]c4ccccc43)c21 | 41.2
OC1=C2C(=Nc3ccccc3SC2c2ccccc2)c2ccccc21 (stereo not drawn) | 2.25
Cc1ccccc1CN1CCN(C/C=C/c2ccccc2)CCC1=O | 0.962

SMILES | IFI [%]
O=C1Cc2c([nH]c3ccc(OCc4ccccc4)cc23)C2CC=CCC12 (stereo not drawn) | 0
CCN1/C(=C/c2sc3ccc(OC)cc3[n+]2CC)C=Cc2cc(C)ccc21 | 23.1
CC(C)(C)NC(=O)C(c1cccs1)N(CCCN1CCOCC1)C(=O)c1ccc(-c2ccccc2)[nH]1 (stereo not drawn) | 3.26
CC[n+]1c(C=C2Sc3ccccc3N2CCO)sc2ccccc21 | 4.69
CCCC1=[N+](CC(=O)c2ccc(C)cc2)CCn2c(C)ccc21 | 5.75
COC(=O)c1sc(-c2ccccc2)cc1NC(=O)c1ccc(S(=O)(=O)N2CCCCCC2)cc1 | 0
CCN(CC)CCNc1nc(/C=C/c2ccc(Cl)cc2)nc2cc3ccccc3cc12 | 8.77
Cc1c(Cl)cccc1NC(=S)N(CCCN(C)c1ccccc1)Cc1cccn1Cc1ccc(Cl)cc1 | 6.45
CCN1/C(=C/c2sc3ccc(OC)cc3[n+]2CC)C=Cc2cc(OC)ccc21 | 15.4
Nc1nc(Nc2cccc(Cl)c2)n[nH]1 | 1.07
CCN1C(=Cc2sc3ccc(OC)cc3[n+]2CC)C=Cc2ccccc21 | 25
CC(=O)N(C1=C(N2CCOCC2)C(=O)c2ccccc2C1=O)c1ccc(I)cc1 | 18.7
COC(=O)c1cn([C@H]2C[C@@H](C(=O)NCc3ccc(OC)cc3)N(Cc3ccsc3)C2)nn1 | 1.98
CCN1/C(=C/c2sc3ccc(Br)cc3[n+]2CC)C=Cc2ccccc21 | 15.4
CCN1/C(=C/c2sc3ccccc3[n+]2CC)Sc2ccccc21 | 21.9
CCOc1ccc(C(=O)C(CCC(C[N+]2(C)CCCCCC2)C(=O)c2ccc(OCC)cc2)C[N+]2(C)CCCCCC2)cc1 (stereo not drawn) | 0
COc1ccc(-c2n(C)c3ccccc3[n+]2CC(=O)OC2CC(C)CCC2C(C)C)cc1 (stereo not drawn) | 22.7
NCC(c1ccc(F)cc1)c1ccc(F)cc1 | 0
CCN1/C(=C/c2sc3cc(OC)c(OC)cc3[n+]2CC)C=Cc2ccccc21 | 23.1
CC(=O)N(C)C1=C(N2CCOCC2)C(=O)c2ccccc2C1=O | 22.1
CC(=O)N(C)C1=C(N2CCCCCC2)C(=O)c2ccccc2C1=O | 22.5
O=C1N(c2ccccc2)C[C@@H]2C[C@@H](c3ccc4nonc4c3)N3CCC[C@@]123 | 7.69
CCCCNC(=O)C(CC)Sc1nnc(-c2ccc(C)cc2)c(-c2ccc(C)cc2)n1 (stereo not drawn) | 0
CCOC(=O)C1CCN(C(=O)c2cc(C(C)(C)C)nn2Cc2ccc(Cl)cc2Cl)CC1 | 1.63
